# This is a sample that favours compounds with a hit; in the whole collection about 11% have one here.
# FLuc inh-1: Firefly luciferase inhibition profiling of diverse chemical library using quantitative high-throughput screening | purified P. pyralis luciferase, luminescence, biochemical | Luciferin 4-monooxygenase (Photinus pyralis), P08659 | Potency, µM (titrated, usually from 115 µM), usual class: inhibitors | hit rate 2.5% among 76,000; note: nearly all actives have a fitted effect of over 65% in size
# Target sequence (P08659 whole entry, looked up): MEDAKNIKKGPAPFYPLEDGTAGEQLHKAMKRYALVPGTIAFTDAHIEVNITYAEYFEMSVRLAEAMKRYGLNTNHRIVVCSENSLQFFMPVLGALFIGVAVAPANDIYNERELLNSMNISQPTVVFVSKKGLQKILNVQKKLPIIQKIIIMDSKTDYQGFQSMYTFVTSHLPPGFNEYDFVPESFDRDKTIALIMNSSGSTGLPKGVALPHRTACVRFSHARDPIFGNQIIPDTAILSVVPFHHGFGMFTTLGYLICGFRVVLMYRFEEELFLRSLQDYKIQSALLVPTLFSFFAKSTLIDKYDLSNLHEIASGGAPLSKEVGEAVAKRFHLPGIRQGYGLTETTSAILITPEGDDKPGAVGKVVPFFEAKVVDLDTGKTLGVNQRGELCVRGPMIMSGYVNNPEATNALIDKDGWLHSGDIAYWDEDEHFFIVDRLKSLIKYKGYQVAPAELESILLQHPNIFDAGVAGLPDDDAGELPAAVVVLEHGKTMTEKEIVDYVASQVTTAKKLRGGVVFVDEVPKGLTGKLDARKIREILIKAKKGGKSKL
#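 FLuc 10nM, D-luciferin 10uM, ATP 10uM, Mg acetate 10mM, Tris acetate pH 7.5, Tween/BSA; cpd qHTS; enzyme added last; CCD luminescence.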
# NIH3T3 tox: Cytotoxic Profiling in NIH 3T3 Cell Line of Diverse Libraries Using Quantitative High-Throughput Screening; NIH 3T3 viability, CellTiter-Glo ATP luminescence, 48-72 h; Potency, µM (highest dose often 96.7 µM), usual class: inhibitors; hit rate 4.3% among 94,000; AID 1345082, 2018; note: nearly all actives have a fitted effect of over 55% in size
#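 ATP-dependent luminescence (CellTiter-Glo) served as the viability signal for NIH 3T3 cells treated with compound for 48 or 72 hr at 37 °C.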
# hNpr1 antagonist: Natriuretic polypeptide receptor (hNpr1) antagonism - Primary qHTS | hit rate 1.6% among 76,000 | Atrial natriuretic peptide receptor 1 (Homo sapiens), P16066 | AID 1347048, 2019 | HEK293 hNpr1 GloSensor cGMP, ANP-stimulated luminescence | Potency, µM (top dose mostly 46.3 µM), hits mostly inhibitors; calls by dose curve; note: nearly all actives have a fitted effect of over 60% in size
#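 Compound pre-incubated 30 min at room temperature on GloSensor-loaded HEK293 cells stably carrying hNpr1 and the pGS-40F cGMP biosensor. Stimulation uses hNppA at 0.1 nM final; luminescence is taken at baseline and 20 min post-agonist.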
# HEK293 tox: Cytotoxic Profiling in HEK 293 Cell Line of Diverse Libraries Using Quantitative High-Throughput Screening; HEK 293 viability, ATP luminescence (CellTiter-Glo), 48-72 h; Potency, µM (titrated, usually from 115 µM), most hits filed as inhibitors; hit rate 6.6% among 94,000; AID 1345083, 2018; note: nearly all actives have a fitted effect of over 60% in size
#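 Viability of HEK 293 cells, plated at 250 cells/well, was judged by cellular ATP after compound treatment for 48 or 72 hr. Luminescence was imaged 10 min after CellTiter-Glo addition at room temperature.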
# FLuc SDR -ATP: Firefly luciferase (FLuc-C-HiBiT) SDR gain of signal screen - without ATP. shares compounds with FLuc inh-1. Purified FLuc-C-HiBiT, Nano-Glo HiBiT luminescence, no ATP. Potency, µM (doses to about 32.7 µM), most hits filed as activators. hit rate 7.8% among 1,300; note: nearly all actives have a fitted effect of over 55% in size
# FLuc SDR ATP: Firefly luciferase (FLuc-C-HiBiT) SDR gain of signal screen - plus ATP; AID 1963319, 2024; shares compounds with FLuc inh-1; hit rate 8.7% among 1,300; purified FLuc-C-HiBiT + ATP, HiBiT complementation luminescence; Potency, µM (top dose mostly 32.7 µM), usual class: activators;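 note: signal reports ligand binding via conformational change of the enzyme rather than luciferase catalysis; nearly all actives have a fitted effect of over 55% in size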
# FLuc inh-2: Firefly luciferase (FLuc-C-HiBiT) enzymatic inhibition screen - Functional assay. shares compounds with FLuc inh-1. purified FLuc-C-HiBiT enzyme, luciferin luminescence. Potency, µM (top dose mostly 32.7 µM), most hits filed as inhibitors. hit rate 42% among 1,300. AID 1963320, 2024; note: nearly all actives have a fitted effect of over 70% in size
# Hits are given with their value; . = inactive; ? = inconclusive; / = not tested or not shown; [ ] = remark or other dose. Unless noted, calls come from the whole dose curve; as a rule, active = well fitted curve in the direction sought with a large enough effect; inconclusive = small, poorly fitted or top-dose-only effect, or another doubt; inactive = no such curve, though single readings can be large; an effect the other way counts as inactive or inconclusive.
SMILES,FLuc inh-1,NIH3T3 tox,hNpr1 antagonist,HEK293 tox,FLuc SDR -ATP,FLuc SDR ATP,FLuc inh-2
COc1ccc(-c2cc3c(=O)n(CCNC(=O)c4c(F)cccc4F)ccn3n2)cc1,4µM,.,.,.,?,?,5µM
Cn1ncc2c(C(=O)NCc3cccnc3)cc(-c3ccc([S+](C)(=O)[O-])cc3)nc21,/,?,/,.,/,/,/
NC(=O)COC[C@@H]1CN(CC2CCCCC2)C[C@H]1c1ccncc1,.,?,.,?,/,/,/
CCc1cc(CN(C)C(=O)c2oc3cc(OC)ccc3c2C)on1,.,?,.,?,/,/,/
Cc1ccc(-c2cn3cc(C(=O)NCc4cccc(C(F)(F)F)c4)nc3s2)cc1,/,.,/,.,/,/,/
CNC(=O)N1CCC2(CC1)CC(N(Cc1ccc(F)cc1)C1CC1)CCO2 (stereo not given),.,.,.,.,/,/,/
O=C(NCC(F)(F)F)c1nc2sccn2c1-c1cccc(C(F)(F)F)c1,/,?,/,.,/,/,/
CC(=O)N1CCCC(N2C(=O)c3c(c(C)nn3-c3ccccc3)C2C)C1 (stereo not given),/,.,/,.,/,/,/
COC(=O)c1ccccc1NC(=O)CCc1c(C)nc2cc(-c3ccc(Cl)cc3)nn2c1C,/,/,/,/,.,?,?
C=Cc1ccc(-c2nc3ccc(OC)cc3s2)cc1,/,/,/,/,12µM,?,0.44µM
Cc1cccc(OCCc2noc(C3CN(C4CCN(Cc5ccccc5)CC4)C3)n2)c1,.,.,?,?,/,/,/
CC(=O)N1CCC2(CC1)CC(c1cccc(C(F)(F)F)c1)=NO2,/,.,/,.,/,/,/
CCCNc1cc(N2CCC(CCC(=O)O)CC2)ncn1,40µM,.,.,.,.,9.9µM,7.9µM
CSc1ccc(-c2cccc(CN3CCC(NC(=O)NC(C)C)CC3)c2)cc1,/,.,/,.,/,/,/
Cc1cc(C)cc(C(=O)NCCn2cccc2-c2nc(-c3ccc4c(c3)OCO4)no2)c1,?,?,.,?,/,/,/
Cc1cc(CNC(=O)CC2C=CS(=O)(=O)C2)c2[nH]c(-c3ccccc3)c(C)c2c1 (stereo not given),6.3µM,40µM,.,45µM,.,.,?
Cc1ccc(C2Cn3nnc(C(=O)N4CCN(C(=O)c5ccc(N(C)C)cc5)CC4)c3CO2)cc1 (stereo not given),.,.,.,.,/,/,/
O=C1NCCCCCCN(Cc2ccncc2)[C@@H]2CN(C(=O)CCc3c[nH]c4ccccc34)CC[C@@H]12,.,.,.,.,/,/,/
Fc1ccc(-c2cn3cc(Cc4ccccc4Cl)sc3n2)cc1,/,/,/,/,?,?,0.99µM
O=C(NC1CCCCC1)N1CCC(OCc2noc(C3CCCO3)n2)CC1 (stereo not given),/,.,/,.,/,/,/
COc1ncccc1-c1cc(-c2c(C)noc2C)c2cncn2c1,.,?,.,?,/,/,/
OC[C@@H]1CNC[C@H]1C1CCN(Cc2ccc(Br)cc2F)CC1,.,?,.,?,/,/,/
O=C(Nc1ccc(F)cc1)Nc1cccc(-c2ccc(N3CCOCC3)nn2)c1,0.89µM,?,?,?,?,?,2µM
c1ccc2[nH]c(N3CCN(Cc4cc5n(n4)CCCNC5)CC3)nc2c1,.,.,.,.,/,/,/
Cc1ncccc1C(=O)N1CCC(Oc2ccc(-c3noc(-c4ccccc4)n3)cc2)C1 (stereo not given),7.1µM,?,11µM,?,.,.,?
COc1ccc(Nc2cc(C(=O)NC3CCC(C)CC3)c3ccccc3n2)cc1OC (stereo not given),/,/,/,/,.,.,.
CCNc1cc(N2CCC(CCC(=O)Nc3ccc4c(c3)OCCO4)CC2)ncn1,7.94µM,?,.,?,.,.,?
